Assay results reported in PubChem BioAssay (Tox21).
Inconclusive results are not listed. Calls of active or inactive are those of the source. Calls come from the whole dose curve; as a rule, active = well fitted activation curve with a large enough effect in the signal ratio in the repeat runs (not every such curve was filed as active); inconclusive = weak or mixed curves, or effect the other way; inactive = flat fitted curve, though single readings scatter; the % refers to the signal ratio.

assay: qHTS assay to identify small molecule agonists of the endoplasmic reticulum stress response signaling pathway (AID 1159516); conditions: ESRE-bla HeLa, ER stress beta-lactamase reporter, 5 h; series mostly up to 61 µM
Text: National Center for Advancing Translational Sciences [NCATS]
NIH Chemical Genomics Center [NCGC]
U.S. Environmental Protection Agency [EPA]
National Institutes of Environmental Health Sciences [NIEHS]
National Toxicology Program [NTP]
U.S. Food and Drug Administration [FDA]
Endoplasmic Reticulum (ER) plays an important role in cellular signaling, protein folding/maturation, stress response, lipid biosynthesis, calcium storage and release etc. Under stress conditions, proteins in ER misfold or unfold, and leading to the expression of ER stress responsive genes. ER stress has been associated with a variety of pathophysiological conditions such as cancer, inflammation, neurodegenerative diseases, diabetes, ischemic heart disease etc. To identify the compounds that induce ER stress response, an ER stress reporter cell line, CellSensor ESRE-bla HeLa (Life Technologies, Carlsbad, CA) containing a beta-lactamase reporter gene under control of the Endoplasmic reticulum Stress Response Element (ESRE) was used to screen Tox21 10K compound library.
Tox21 Assay Protocol Summary:
ESRE-bla HeLa cells were dispensed at 1,500 cells/6 uL of assay medium per well into black wall/clear-bottom 1536-well plates using a Multidrop Combi (ThermoFisher Scientific, Waltham, MA) dispenser. After the assay plates were incubated at 37 C and 5% CO2 for an overnight, 23 nL of compounds dissolved in DMSO, positive controls or DMSO only was transferred to the assay plate by a Pintool station (Kalypsys, San Diego, CA). The assay plates were incubated at 37 C and 5% CO2 for 5 hr. One uL of LiveBLAzer B/G FRET substrate (Life Technologies) was added using a Flying Reagent Dispenser (Aurora Discovery, San Diego, CA) and the plates were incubated at room temperature for 2 hr. Fluorescence intensity (405 nm excitation, 460 nm and 530 nm emissions) was measured using an Envision plate reader (PerkinElmer, Shelton, CT).
% is set by controls: 0 for no effect and ±100 for the full control effect.

| SMILES | outcome | activation |
| --- | --- | --- |
| CC(N)CCCC(C)(C)O (stereo not given) | inactive | – |
| COC(=O)CCCCC(=O)O | inactive | – |
| C=CCOC(=O)CCCCCC | inactive | – |
| COS(=O)(=O)O | inactive | – |
| O=Cc1ccccc1Cl | inactive | – |
| CC1(C)Cc2cccc(N)c2O1 | inactive | – |
| C/C(=C1\CCOC(=O)S1)N(C=O)Cc1cnc(C)nc1N | inactive | – |
| [O]=[Mo](=[O])=[O] | inactive | – |
| O=C(O)CONC(=O)c1ccccc1 | inactive | – |
| C[C@]12CCC(=O)C=C1CC[C@H]1[C@@H]3CC[C@](O)(C(=O)CO)[C@@]3(C)C[C@H](O)[C@@]12F | inactive | – |
| CC(CO)(CO)CO | inactive | – |
| N#Cc1cscn1 | inactive | – |
| CN(C)C(C)(C)CO | inactive | – |
| CCC/C=C(\C=O)CC | inactive | – |
| C=CCCCCCCCCC(=O)OCCCC | inactive | – |
| CC1=C(O)C(=O)C(C)O1 (stereo not given) | inactive | – |
| COc1cc2c(cc1OC)C(=O)C(CC1CCN(Cc3ccccc3)CC1)C2 (stereo not given) | inactive | – |
| Fc1ccccc1 | inactive | – |
| CSc1cnccn1 | inactive | – |
| CCCCCCCCCCCCCBr | inactive | – |

| SMILES | outcome | activation |
| --- | --- | --- |
| c1ccc2cnccc2c1 | inactive | – |
| CCC(C)OC(C)CC (stereo not given) | inactive | – |
| CC(C)OC(=O)OCOP(=O)(CO[C@H](C)Cn1cnc2c(N)ncnc21)OCOC(=O)OC(C)C | inactive | – |
| CC(=O)OCC(=O)Nc1cc(C#N)cc(NC(=O)COC(C)=O)c1Cl | inactive | – |
| CCCC(=O)OCCC(C)CCC=C(C)C (stereo not given) | inactive | – |
| CCCSSCCC | inactive | – |
| CN(C)CCCCl | inactive | – |
| O=C1c2ccccc2C(=O)c2cc(Cl)ccc21 | – | 0.175% [at 6.95 µM] (inactive) |
| C=CC(=O)OCC1CCCO1 (stereo not given) | inactive | – |
| O=[N+]([O-])c1c(Cl)cc(Cl)cc1Cl | inactive | – |
| CCCCCCCCCOC(=O)CCCCC(=O)OCCCCCCC | inactive | – |
| OCC1(CO)COCOC1 | inactive | – |
| COc1cc(OC)nc(O[C@H](C(=O)O)C(OC)(c2ccccc2)c2ccccc2)n1 | inactive | – |
| Cc1ccc2c(c1)C(=O)c1ccccc1C2=O | inactive | – |
| CN1C[C@@H]2C[C@H]1CN2c1cc2c(cc1F)c(=O)c(C(=O)O)cn2C1CC1 | inactive | – |
| N#CCC(=O)NN | inactive | – |
| O=C(CCCCC(=O)Nc1c(I)cc(I)c(C(=O)O)c1I)Nc1c(I)cc(I)c(C(=O)O)c1I | inactive | – |
| O=C(O)CCCCCC(=O)O | inactive | – |
| CCN1CCCC1CN (stereo not given) | inactive | – |
| Cc1c(N)cccc1Cl | inactive | – |
